# Inconclusive results are not listed. Active and inactive are the calls of the source. Rule for the calls: active = hit-call score of the fitted dose curve at least 0.9, where 1 is the maximum; inconclusive = response in the unintended direction; inactive = score below 0.9.
# Tests used:
# [1] = TOX21_p53_BLA_p5_viability: Viability Assessment in the Tox21 HCT-116 p53 Agonism Beta-lactamase Assay, Phase 5 (AID 2283600)
# Method in brief: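 Compounds, pinned from DMSO at 217-fold dilution, were left on the cells for 16 h. The viability endpoint was ATP content measured by CellTiter-Glo luminescence, where falling signal reflects cytotoxicity.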
# [2] = target: Cellular tumor antigen p53 (Homo sapiens) (UniProt P04637); experiment: TOX21_p53_BLA_p4_ratio: Tox21 HCT-116 p53 Agonism Beta-lactamase Assay, Ratio, Phase 4 (AID 2283601)
# Chain of Cellular tumor antigen p53 (Homo sapiens) (P04637 whole entry, looked up): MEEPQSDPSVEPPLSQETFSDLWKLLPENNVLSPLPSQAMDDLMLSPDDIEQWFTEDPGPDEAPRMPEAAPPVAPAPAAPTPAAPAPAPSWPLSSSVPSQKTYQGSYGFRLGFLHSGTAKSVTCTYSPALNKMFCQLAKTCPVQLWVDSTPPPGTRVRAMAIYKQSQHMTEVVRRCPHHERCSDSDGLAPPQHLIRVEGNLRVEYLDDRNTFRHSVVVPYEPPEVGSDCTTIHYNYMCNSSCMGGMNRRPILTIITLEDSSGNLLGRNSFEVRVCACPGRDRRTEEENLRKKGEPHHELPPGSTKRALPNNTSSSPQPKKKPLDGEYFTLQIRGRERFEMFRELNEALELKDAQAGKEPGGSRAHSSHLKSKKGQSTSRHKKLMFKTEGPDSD
# Method in brief: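 HCT116 cells carrying an inducible beta-lactamase reporter were plated at 4000 cells/well, rested 5 h, then exposed to compounds in DMSO (217-fold dilution) for 16 h at 37C. CCF4-AM substrate was loaded 2 h at room temperature; 460/530 nm emission ratio scored gain-of-signal versus DMSO.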
# [3] = Tanguay_ZF_120hpf_MORT_legacy: (Legacy) Oregon State University Tanguay Lab 120 Hour Post-fertilization zebrafish Assay for Mortality (AID 2283633)
# Method in brief: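 Brightfield scoring of embryo death (binary) at 24 and 120 hpf; static exposure 6–120 hpf, 28C, sealed and foil-covered. Pronase-dechorionated 5D wild-type larvae, single embryo per well. DMSO 0.64% v/v; trimethyltin chloride 5uM positive control.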
# [4] = Tanguay_ZF_120hpf_YSE_legacy: (Legacy) Oregon State University Tanguay Lab 120 Hour Post-fertilization zebrafish Assay for Yolk Sac Edema (AID 2283634)
# Method in brief: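 Binary brightfield scoring of yolk sac edema at 120 hpf; DMSO baseline, gain-of-signal fitting. Dechorionated 5D larvae, one per well, static exposure 6–120 hpf, 28C, 0.64% DMSO. Dead embryos not scored.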
# [5] = Tanguay_ZF_120hpf_AXIS_legacy: (Legacy) Oregon State University Tanguay Lab 120 Hour Post-fertilization zebrafish Assay for Body Axis Malformation (AID 2283635)
# Method in brief: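 Embryos: 5D wild-type, pronase-dechorionated 4 hpf; static exposure 6–120 hpf, 28C, sealed, dark, 1 embryo/well, 0.64% DMSO. 120 hpf axis malformation scored present/absent; dead embryos excluded. Analysed as gain of signal vs DMSO.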
# [6] = Tanguay_ZF_120hpf_EYE_legacy: (Legacy) Oregon State University Tanguay Lab 120 Hour Post-fertilization zebrafish Assay for Eye Malformation (AID 2283636);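 note: binary presence or absence of eye malformation scored by brightfield in 120 hpf larvae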
# Method in brief: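 Dechorionated wild-type Tropical 5D zebrafish embryos were exposed statically from 6 hpf, one per well, to 120 hpf at 28C in sealed, foil-covered plates with 0.64% DMSO. Eye malformation was scored present/absent by brightfield microscopy against DMSO controls.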
# [7] = Tanguay_ZF_120hpf_SNOU_legacy: (Legacy) Oregon State University Tanguay Lab 120 Hour Post-fertilization zebrafish Assay for Snout Malformation (AID 2283637)
# Method in brief: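 Tropical 5D wild-type zebrafish embryos, dechorionated with pronase at 4 hpf, were exposed singly from 6 hpf to 120 hpf statically at 28C in 0.64% DMSO. Snout malformation was scored present/absent by brightfield microscopy, fitted against DMSO.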
# [8] = Tanguay_ZF_120hpf_JAW_legacy: (Legacy) Oregon State University Tanguay Lab 120 Hour Post-fertilization zebrafish Assay for Jaw Malformation (AID 2283638)
# Method in brief: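 Binary jaw-malformation calls at 120 hpf by brightfield imaging; DMSO (0.64% v/v) = baseline. Embryos: 5D wild-type, pronase-dechorionated, one per well from 6 hpf, static exposure, 28C, sealed, dark.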
# [9] = Tanguay_ZF_120hpf_OTIC_legacy: (Legacy) Oregon State University Tanguay Lab 120 Hour Post-fertilization zebrafish Assay for Otic Vesicle Malformation (AID 2283639)
# Method in brief: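 Tropical 5D wild-type zebrafish embryos were exposed statically in sealed, foil-covered plates at 28C until 120 hpf, with 0.64% (vol/vol) DMSO final. Otic vesicle malformation was scored present/absent by brightfield microscopy, with DMSO as baseline.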
# [10] = Tanguay_ZF_120hpf_PE_legacy: (Legacy) Oregon State University Tanguay Lab 120 Hour Post-fertilization zebrafish Assay for Pericardial Edema (AID 2283640)
# Method in brief: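 Static waterborne exposure, 5D wild-type embryos, 28C, to 120 hpf; final DMSO 0.64% (vol/vol). Binary PE call at 120 hpf by brightfield; fitted upward vs DMSO baseline. 5uM trimethyltin chloride as positive control.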
# [11] = Tanguay_ZF_120hpf_BRAI_legacy: (Legacy) Oregon State University Tanguay Lab 120 Hour Post-fertilization zebrafish Assay for Brain Malformation (AID 2283641)
# Method in brief: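 Read-out: binary brain morphology call at 120 hpf (brightfield), fitted in gain-of-signal direction vs DMSO. Wild-type Tropical 5D embryos, static exposure, 28C, 0.64% DMSO final; 5uM trimethyltin chloride as positive control.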
# [12] = Tanguay_ZF_120hpf_SOMI_legacy: (Legacy) Oregon State University Tanguay Lab 120 Hour Post-fertilization zebrafish Assay for Somite Malformation (AID 2283647)
# Method in brief: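 Binary brightfield scoring of somite defects at 120 hpf in 5D wild-type larvae; one dechorionated embryo per well, static exposure from 6 hpf, 28C, sealed and dark. Final DMSO 0.64%; trimethyltin chloride 5uM positive control.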
# [13] = Tanguay_ZF_120hpf_PFIN_legacy: (Legacy) Oregon State University Tanguay Lab 120 Hour Post-fertilization zebrafish Assay for Pectoral Fin Malformation (AID 2283648);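 note: each larva judged yes or no for fin defect by brightfield with dead larvae skipped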
# Method in brief: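 Tropical 5D wild-type embryos, dechorionated with pronase at 4 hpf, were placed singly in wells at 6 hpf and statically exposed until 120 hpf at 28C, sealed and dark, with 0.64% (vol/vol) final DMSO; pectoral fin malformation scored present/absent.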
# [14] = Tanguay_ZF_120hpf_CFIN_legacy: (Legacy) Oregon State University Tanguay Lab 120 Hour Post-fertilization zebrafish Assay for Caudal Fin Malformation (AID 2283649)
# Method in brief: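 Dechorionated 5D wild-type zebrafish, static exposure 6–120 hpf, 28C, sealed and dark, 0.64% v/v DMSO final. Binary fin-malformation call at 120 hpf, brightfield; gain of signal vs DMSO baseline.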
# [15] = Tanguay_ZF_120hpf_PIG_legacy: (Legacy) Oregon State University Tanguay Lab 120 Hour Post-fertilization zebrafish Assay for Pigmentation Malformation (AID 2283650)
# Method in brief: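 Tropical 5D wild-type zebrafish embryos, dechorionated with pronase at 4 hpf, were exposed singly from 6 hpf to 120 hpf statically at 28C in sealed, dark plates with 0.64% DMSO; pigmentation scored present/absent by brightfield microscopy, fitted against DMSO.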
# [16] = Tanguay_ZF_120hpf_CIRC_legacy: (Legacy) Oregon State University Tanguay Lab 120 Hour Post-fertilization zebrafish Assay for Circulatory Malformation (AID 2283651)
# Method in brief: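 Tropical 5D wild-type embryos, dechorionated with pronase at 4 hpf, were placed singly in wells at 6 hpf and exposed statically at 28C to 120 hpf (0.64% DMSO final). Circulatory malformation was scored present/absent by brightfield microscopy.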
# [17] = Tanguay_ZF_120hpf_SWIM_legacy: (Legacy) Oregon State University Tanguay Lab 120 Hour Post-fertilization zebrafish Assay for Swim Bladder Malformation (AID 2283654);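 note: swim bladder malformation in each larva scored yes or no under brightfield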
# Method in brief: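 Dechorionated Tropical 5D wild-type embryos, placed singly from 6 hpf, were statically exposed at 28C to 120 hpf with 0.64% DMSO final; swim bladder malformation was scored present/absent by brightfield microscopy, gain of signal relative to DMSO controls.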
# [18] = Tanguay_ZF_120hpf_TRUN_legacy: (Legacy) Oregon State University Tanguay Lab 120 Hour Post-fertilization zebrafish Assay for Truncated Body (AID 2283655)
# Method in brief: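 Whole-embryo zebrafish screen: dechorionated 5D embryos, static exposure 6–120 hpf, 28C, sealed foil-covered plates, 0.64% DMSO. Binary truncation call; gain of signal versus DMSO baseline.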
# [19] = Tanguay_ZF_120hpf_NC_legacy: (Legacy) Oregon State University Tanguay Lab 120 Hour Post-fertilization zebrafish Assay for Notochord and Tail Malformation (AID 2283656)
# Method in brief: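 Dechorionated 5D zebrafish, 1/well from 6 hpf; static exposure to 120 hpf, 28C, sealed, dark; final DMSO 0.64% v/v. NC scored binary (present/absent); dead embryos not scored. Fit vs DMSO baseline, gain direction.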
smiles,measurement,setting,value
O=C(Nc1cccc(Cl)c1)OCC#CCCl,outcome,[1],inactive
same,AC50,[2],19.6 µM (active)
O=S(=O)(O)c1cc(S(=O)(=O)O)c2c(N=Nc3ccccc3)c(O)ccc2c1,outcome,[1],inactive
same,outcome,[2],inactive
CN(C)CCC=C1c2ccccc2CCc2ccccc21,outcome,[2],inactive
CC(=O)CCc1ccc(O)cc1,outcome,[1],inactive
same,outcome,[2],inactive
N=C1N=C(N)c2ccccc21,outcome,[1],inactive
same,outcome,[2],inactive
Cc1cc(N)n(-c2ccccc2)n1,outcome,[2],inactive
CC(=O)OC(C)(C)C,outcome,[2],inactive
CC1=CC(O)CC(C)(C)C1 (stereo unspecified),outcome,[1],inactive
same,outcome,[2],inactive
CCCCOCCOCCO,outcome,[2],inactive
same,outcome,[3],inactive
same,outcome,[4],inactive
same,outcome,[5],inactive
same,outcome,[6],inactive
same,outcome,[7],inactive
same,outcome,[8],inactive
same,outcome,[9],inactive
same,outcome,[10],inactive
same,outcome,[11],inactive
same,outcome,[12],inactive
same,outcome,[13],inactive
same,outcome,[14],inactive
same,outcome,[15],inactive
same,outcome,[16],inactive
same,outcome,[17],inactive
same,outcome,[18],inactive
same,outcome,[19],inactive
CCCCCCCCOC(C)=O,outcome,[2],inactive
CC1=CCC(C(C)C)=CC1,outcome,[1],inactive
same,outcome,[2],inactive
C1=COCCC1,outcome,[2],inactive
S=c1[nH][nH]c(=S)s1,outcome,[2],inactive
